# Laboratory results as given in ChEMBL document CHEMBL4513146, “CO-ADD screening of Karazin Kharkiv National University (Ukraine) compounds”.
# Entries with a potency or affinity are not part of this list.
# System: Cryptococcus neoformans
# Conditions: Concentration 32 ug.mL-1; ASSAY_TEST Inhibition of Fungal Growth; detection method Resazurin; Absorption (OD600-OD570); plate type 384well; NBS; CORNING #3640
row,Compound,Inhibition [%]
1,COc1ccc(NC(=O)Cn2nc3c(SC4CCCCC4)nccn3c2=O)cc1,-26.97
2,Cc1oc(-c2ccccc2)nc1CSc1nc2ccccc2n2c(C)nnc12,-6.62
3,Cc1nnc2c(S(=O)(=O)N(Cc3ccc(F)cc3)c3ccc(F)c(F)c3)cccn12,-10.38
4,CCOC(=O)c1ccc(NC(=O)Cn2nc3c(Oc4ccccc4)nccn3c2=O)cc1,-7.75
5,CC(C)CCn1c(=O)c2ccc(C(=O)NC3CCCC3)cc2n2c(=O)n(CC#N)nc12,-21.13
6,Cc1ccc(Sc2nccn3c(=O)n(CC(=O)N4CCN(c5ccc(F)cc5)CC4)nc23)c(C)c1,-106.74
7,O=c1c2nn(Cc3cccc(F)c3)c(=O)n2ccn1-c1ccccc1,-10.61
8,CC(C)c1nnc2c(=O)n(CC(=O)Nc3ccc(Br)cc3F)c3ccccc3n12,-15.71
9,CCOC(=O)c1ccc(NC(=O)Cn2nc3c(N4CCOCC4)nccn3c2=O)cc1,-14.12
10,Cc1cccc(C)c1NC(=O)CSc1nnc2ccc(C(=O)Nc3cccc(F)c3)cn12,-3.65
11,Cc1nnc2c(S(=O)(=O)N(Cc3cccc(F)c3)c3cccc(F)c3)cccn12,-6.64
12,Cc1cc2nn(CC(=O)Nc3ccccc3)c(=O)n2c(Nc2ccc(C)c(F)c2)n1,-5.9
13,Cc1ccccc1Oc1nccn2c(=O)n(CC(=O)Nc3cc(F)ccc3F)nc12,-8.18
14,Cc1ccc(-c2ccc3nn(CC(=O)Nc4ccc(Cl)cc4F)c(=O)n3n2)cc1,-20.92
15,Cc1cccc(Sc2nccn3c(=O)n(CC(=O)N4CCN(c5ccc(F)cc5)CC4)nc23)c1,-30.97
16,CCCNC(=O)Cn1nc2n(Cc3ccco3)c(=O)c3sccc3n2c1=O,-16.3
17,CCc1nnc2c(SCC(=O)Nc3ccc(Cl)cc3)nc3ccccc3n12,-3.51
18,COc1cc(OC)c(NC(=O)Cn2nc3c(Sc4cccc(C)c4)nccn3c2=O)cc1Cl,-23.34
19,CCc1ccc(N(Cc2ccc(OC)cc2)S(=O)(=O)c2cccn3c(C)nnc23)cc1,-10.92
20,CCCCc1ccc(NC(=O)Cn2c(=O)c3nnc(C(C)C)n3c3ccccc32)cc1,-30.75
21,Cc1ccc(NC(=O)Cn2nc3ccc(SC(C)(C)C)nn3c2=O)cc1Cl,-28.11
22,COc1ccc(Cn2nc3ccc(-c4ccc(Cl)cc4)nn3c2=O)cc1F,-15.51
23,COc1ccc(NC(=O)Cn2nc3ccc(SCc4ccc(Cl)cc4)nn3c2=O)cc1,-13.57
24,O=S(=O)(c1ccc2nncn2c1)N(Cc1ccc(Cl)cc1)c1ccc2c(c1)OCO2,-11.3
25,CSc1cccc(NC(=O)Cn2nc3c(N4CCCC(C)C4)nccn3c2=O)c1 (stereo not given),-37.15
